Screens: PubChem BioAssay, National Center for Advancing Translational Sciences (NCATS)
The full list was thinned out, with hits kept by preference.
Pf Dd2 growth: inhibitors of Plasmodium falciparum Dd2 growth; P. falciparum Dd2 growth, SYBR Green, 72 h; Potency, µM (titrated, usually from 28.9 µM), for the others: at the top dose activity, negative = inhibition, usual class: inhibitors; actives 4.3% (n = 120,000); active = well fitted inhibition curve with a large enough effect;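 note: plate controls were DMSO vehicle for no effect and reference drug for full effect; nearly all actives have a fitted effect of over 65% in size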
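Infected erythrocytes (Dd2, 0.3% parasitemia, 2.5% hematocrit final) are added to compound in RPMI-1640/Albumax II medium, grown 72 h at 37C in low oxygen, then lysed with saponin/Triton-X containing SYBR Green and read by fluorescence.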
The depositor's hits bear a star; i = inactive; [ ] = another dose, or the depositor's remark. Potency is the fitted concentration of half-maximal effect.

SMILES	Pf Dd2 growth
COc1ccc(-c2nc(C)nc3c2CCN(Cc2ccnn2C)CC3)cc1	i
CC(C)C(=O)Nc1ccc2c(c1)CN(CCc1ccc(F)cc1)C(=O)C(C)O2 (stereo not given)	i
COCCN1CCCCCC(O)c2cc(C(=O)NCCCN3CCCc4ccccc43)ccc21 (stereo not given)	-19.7%
CC1CCCCN1C(=O)CSc1nnc(-c2ccccc2Cl)o1 (stereo not given)	-18.4%
CCC(O)Cn1nc(-c2ccco2)nc1-c1ccccc1-c1nn[nH]n1 (stereo not given)	14.9%
Cc1nc2c(c(-c3ccc(Cl)cc3)n1)CCN(C(=O)Nc1ccccc1)CC2	i
COc1cccc(CN2CCCC(C(=O)NCc3ccncc3)CCNC(=O)CC2)c1 (stereo not given)	-5.0%
COc1ccc(C(=O)N2CC[C@@H]3CN(S(C)(=O)=O)[C@@H]3C2)c(OC)c1	20.8%
COc1ccc(CNC(=O)[C@@H]2CCC[C@@H](NCc3c(C)noc3C)CN(C)C(=O)C2)cc1	i
O=C1N[C@H](CCC(=O)N2CCN(Cc3ccccc3)CC2)C(=O)Nc2ccccc21	-8.2%
CCC1CCCCN1S(=O)(=O)c1ccc(NC(=O)c2cc(=O)c3c(C)cc(C)cc3o2)cc1 (stereo not given)	-11.3%
O=C1NC(C(=O)N2CCCCC2)Cn2cccc21 (stereo not given)	25.7%
O=C(c1cccc2[nH]ccc12)N1CCC(n2cc(-c3nc(-c4ccccc4)no3)nn2)CC1	-24.4%
CN(C)c1nc2c(c(=O)[nH]1)CCN(Cc1ccc(F)c(F)c1)CC2	i[5.79 µM]
CCN(CC)C(=O)[C@@H]1CCCN1C1(C(=O)NC)COC1	16.8%[44.1 µM]
CCc1nc2c(c(-c3ccc(OC)cc3)n1)CCN(Cc1ccc(C(F)(F)F)cc1)CC2	11.2µM*
C[C@@H](NC(=O)C[C@@H]1c2nc(-c3cccnc3)sc2C[C@@H]2[C@](C)(CO)[C@H](O)CC[C@]21C)c1ccccc1	-23.6%
Cc1cccc(OCC(=O)Nc2c(C(=O)Nc3ccc(F)cc3)oc3ccccc23)c1	28.9%
O=C(COc1ccccc1)N(Cc1cccnc1)c1nc2ccc(F)cc2s1	15.0%
CC(C)(C)C(=O)Nc1nc2c(s1)C[C@@H]1[C@](C)(CO)[C@H](O)CC[C@@]1(C)[C@@H]2CC(=O)NCc1ccco1	i
COc1ccc(Nc2cc(C)c3cc(NC(=O)COc4cccc(C)c4)ccc3n2)cc1	3.98µM*
CN(Cc1ncc[nH]1)c1ccc(-c2nc(CCCc3ccccc3)no2)cn1	4.47µM*
CC1(C(=O)N2CCc3ccccc3C2)CCCCC(=O)N1 (stereo not given)	-16.6%
Nc1nnnn1CC(=O)N1CCCCC1CCc1ccccn1 (stereo not given)	-3.1%
CC(C)CNC(=O)N1CCC(N2C(=O)C(OCC3CC3)C23CCCCC3)CC1 (stereo not given)	-13.4%
SMILES	Pf Dd2 growth
O=C(c1ccc2c(c1)ncn2CCO)N1CCCn2nc(CO)cc2C1	-12.7%
CC1=C[C@@H](CO)[C@H](C(C)C)C[C@H]1Cc1nnc(-c2ccc(N(C)C)cc2)o1	2µM*
CNc1cc(C2CC(NC(=O)COc3ccc(Cl)cc3C)C2)nc(N)n1 (stereo not given)	7.94µM*
Cc1cc(C)nc(-n2nc(C)c3c2N(Cc2ccccc2C)C(=O)CC3c2ccc(Cl)cc2)n1 (stereo not given)	8.91µM*
COc1ccc(C(=O)NC[C@H]2O[C@H](Cc3cc(COc4ccccc4)on3)CC[C@@H]2O)cc1	-5.7%
CC(C)CCNC(=O)c1cnc2n1CCN(Cc1c[nH]c3ccccc13)CC2	i
COc1ccc(-n2c(SCCC(C)C)nc3sc4c(c3c2=O)CC(C(C)C)OC4)cc1 (stereo not given)	0.6%
COc1ccc(CN(C(=O)Nc2ccc(C)c(F)c2)C2CCN(C(C)=O)CC2)cc1	6.6%
CC(c1cccs1)N(C)CC1CCCCC1 (stereo not given)	10.9%[44.1 µM]
CN1CCCC1c1nc(C2CN(C(=O)c3cnccn3)C2)no1 (stereo not given)	i
O=C1CCC(C(=O)N2C[C@@H](COCC3CC3)[C@H](c3ccccn3)C2)=NN1	-3.2%
COc1ccc(NC(=O)N2C[C@@H]3C[C@H](C2)c2ccc(NC(=O)c4ccc(F)cc4)c(=O)n2C3)cc1	i
Clc1ccc(-c2cnc([C@@H]3COCCN3Cc3cnc[nH]3)[nH]2)cc1	-5.5%[44.1 µM]
CCn1cc(S(=O)(=O)c2ccccc2)c(=O)c2cc(F)c(F)cc21	i
CCc1ccc(-c2nc(CSCC(=O)NCc3ccccc3OC)c(C)o2)cc1	-7.5%
Cc1cccc(Nc2nc(N)nc(CN3CC[C@@H](N)[C@H](O)C3)n2)c1	-1.1%
CN(Cc1ccccc1)C(=O)c1ccc(CSc2nc3cccnc3n2Cc2ccccc2F)cc1	-18.2%
COc1ccccc1N1CCN(C(=O)c2cc3c(s2)-c2ccccc2OC3)CC1	28.5%
COc1cccc(OCc2nc3c(n2Cc2ccccc2)C(=O)N(CC2CCOCC2)CCN3)c1	11.2µM*
CCc1ccc(C2C(C(=O)Nc3ccccc3OC)=C(C)Nc3c(C(=O)Nc4ccc(C)cc4)cnn32)cc1 (stereo not given)	11.2µM*
Cn1nccc1C(=O)N1CCc2ccc(NC(=O)C3(c4ccccc4)CC3)cc2C1	-6.1%
CS(=O)(=O)Nc1ccc(C2(C(=O)NCc3ccccc3Cl)CCCCC2)cc1	-20.1%
